Screening results: PubChem BioAssay, National Center for Advancing Translational Sciences (NCATS)
Pf growth 48h: P. falciparum growth inhibition at 48 hours (one generation) | P. falciparum luciferase growth in erythrocytes, 48 h | Potency, µM (titrated, usually from 28.7 µM), for the others: at the top dose activity change, negative = inhibition, actives largely listed as inhibitors | 310,000 tested, 5.9% active; further: potency means the concentration at half of the fitted maximal effect; on the % scale 0 is the no-effect control and ±100 the full control effect
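Luciferase-expressing P. falciparum in infected erythrocytes (2% hematocrit, 0.1% parasitemia final) in RPMI 1640/0.5% Albumax were exposed to compound for 48 hours at 37 C, 5% CO2; growth read as luminescence.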
LmPK inhibitor: LmPK (Leishmania mexicana) enzyme inhibition; Potency, µM (series often up to 57.5 µM), for the others: top-dose activity change, negative = inhibition, most hits filed as inhibitors; purified LmPK, Kinase-Glo ATP luminescence, 1 h; 290,000 tested, 0.37% active; Q27686; further: potency means the concentration at half of the fitted maximal effect; on the % scale 0 is the no-effect control and ±100 the full control effect
Target sequence (Q27686 whole entry, looked up): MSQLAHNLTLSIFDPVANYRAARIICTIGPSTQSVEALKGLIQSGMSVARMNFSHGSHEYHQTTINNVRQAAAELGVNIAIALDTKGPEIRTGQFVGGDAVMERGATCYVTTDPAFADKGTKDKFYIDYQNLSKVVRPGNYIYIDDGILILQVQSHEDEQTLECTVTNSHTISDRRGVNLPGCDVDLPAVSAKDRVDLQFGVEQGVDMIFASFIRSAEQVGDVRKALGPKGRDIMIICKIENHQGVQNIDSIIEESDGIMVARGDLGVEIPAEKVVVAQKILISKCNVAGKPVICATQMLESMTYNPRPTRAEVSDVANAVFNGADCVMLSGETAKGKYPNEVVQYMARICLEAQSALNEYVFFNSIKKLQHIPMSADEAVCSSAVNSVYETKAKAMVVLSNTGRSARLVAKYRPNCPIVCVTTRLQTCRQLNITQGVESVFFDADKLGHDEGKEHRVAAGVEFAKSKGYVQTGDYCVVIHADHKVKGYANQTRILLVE
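ATP generated from ADP (0.1 mM) and PEP (0.5 mM) by 0.1 nM LmPK over 1 h at room temperature (pH 7.2 imidazole buffer) was detected by coupled luciferase luminescence. Values were normalized to uninhibited and no-enzyme wells.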
Shiga inhibitor: Shiga toxin inhibition. Vero cells, Shiga toxin protein synthesis inhibition reporter. inhibition, % at 38.7 µM. 290,000 tested, 9.2% active. AID 2315; in the data active means inhibition mostly above about 28%, no sharp cut-off; inactive means mostly below about 43%; further: 0% is about no effect
Pf growth 96h: P. falciparum growth inhibition at 96 hours; P. falciparum luciferase reporter growth, 96 h; Potency, µM (top dose mostly 28.7 µM), for inactives: at the top dose activity change, negative = inhibition, usual class: inhibitors; 320,000 tested, 6.9% active; AID 504834; further: potency means the concentration at half of the fitted maximal effect; on the % scale 0 is the no-effect control and ±100 the full control effect
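Parasite growth measured via integrated firefly luciferase reporter in P. falciparum. Infected erythrocytes at 2% hematocrit, 0.05% parasitemia final were treated 96 hours at 37 C under 5% CO2, and luminescence was read.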
CHX counter: affects cycloheximide protein synthesis inhibition readout, counter-screen; cell reporter, cycloheximide protein synthesis inhibition counterscreen; max response, %; 300,000 tested, 12% active; in the data active means max response mostly above about 13%, no sharp cut-off; inactive means mostly below about 14%; further: read at 38.3 µM for the half of the compounds with a filed dose; 0% is about no effect
The depositor's hits bear a star; ? = inconclusive; . = no result shown; [ ] = dose if it differs, or a comment. A selection: hits, their analogues and other compounds. The true share with any hit is near 22%. Unless noted, the call rests on the fitted dose curve; in most records, active means well fitted inhibition curve with a large enough effect; inconclusive means small, poorly fitted or top-dose-only effect, or another doubt; inactive means no such curve, though single readings can be large or run the other way.

SMILES | Pf growth 48h | LmPK inhibitor | Shiga inhibitor | Pf growth 96h | CHX counter
O=C(CCn1nnc2ccccc21)N/N=C\Cc1ccccc1 | ? | -2% | 4 | ? | -5
CN1CCCN(C(=O)CC(c2ccccc2)c2ccccc2)CC1 | -5% | 1% | -5 | 31% | -7
O=C(N/N=C/c1sc(N2CCCCC2)nc1-c1cccs1)C1CC1 | 10µM* | 1% | 40 | 5.2µM* | 14
CC1(C)CC(=O)C(C=Nc2ccc(NC3=C(C#N)C(=O)CC(C)(C)C3)cc2)=C(O)C1 | -13% | 3% | -8 | 13% | 4
O=C1CCc2cc(S(=O)(=O)N3CCCCC3)cc3c2N1CCC3 | 6% | . | . | -8% | .
CCOC(=O)c1ccc([N+](=O)[O-])c(CS(=O)(=O)c2ccc(Cl)cc2)c1 | 4% | 0% | -9 | 10% | -4
CN(c1cccc(NC(=O)CCSc2ccccc2)c1)S(C)(=O)=O | 44% | 1% | 35* | 0% | 38*
CC1(C)Cc2c(cnn2-c2ccc(F)cc2)C(NC(=O)Cn2cncn2)C1 (stereo not given) | 20% | 1% | -8 | 1% | 0
CC(C)C[C@H](NC(=O)c1nc[nH]c1C(=O)NC(c1ccccc1)c1ccccc1)C(=O)OCc1ccccc1 | 3.7µM* | 6% | 12 | 2.9µM* | 5
COc1ccc(N/C=C/C(=O)c2cc(OC)c(OC)c(OC)c2)cc1 | -12% | 1% | . | -17% | 17*
COc1ccc(CCNc2oc(COc3ccccc3Cl)nc2C#N)cc1OC | 8.3µM* | 5% | 23 | 3.7µM* | 7
COc1ccc(C(C(=O)NCc2ccccc2)N(Cc2ccco2)C(=O)c2snc(C(N)=O)c2N)cc1OC (stereo not given) | 10µM* | -3% | -9 | 14% | -4
Cn1c(CNC(=O)c2cccs2)nnc1SCC(=O)Nc1ccc(Cl)cc1 | 12µM* | -2% | 5 | ? | -2
COc1ccc(C(=O)N/C(=C\c2ccc3c(c2)OCO3)C(=O)Nc2ccc(C(=O)O)cc2)cc1 | -33%[5.75 µM] | 3% | -1 | ? | -1
Cc1ccc(NC(=O)C2CCCN2S(=O)(=O)c2ccc(F)cc2)c(C)c1 (stereo not given) | -14% | 2% | -6 | . | -3
COc1cc(-c2nc3cnccn3c2Nc2ccccc2)ccc1O | ? | 7% | 8 | 5.2µM* | -2
Cn1nc(NC(=O)C(F)(F)F)c2ncc(-c3ccc(Cl)cc3)nc21 | 95% | 0% | 68* | 42% | 41*
CC1=C(C(=O)Nc2ccccc2C)C(c2ccc(C)o2)n2c(s/c(=C/c3ccccc3)c2=O)=N1 (stereo not given) | 2.9µM* | -3% | 12 | . | -2
O=C(COc1ccc(CO)cc1)Nc1ccc(F)cc1 | 49% | 0% | 26 | 11% | 16*
COc1ccccc1CCC(=O)Nc1ccc2c(c1)CN(CCCn1cccn1)CC2 | 8.3µM* | 4% | 7 | -15% | -3
CCOC(=O)c1ccc(-n2c(N)c(C(=O)NCc3ccco3)sc2=S)cc1 | ? | 1% | -15 | 13% | -4
COc1ccc2cc(C3c4cc(OC)c(OC)cc4CCN3C(=O)c3ccco3)c(=O)[nH]c2c1 (stereo not given) | 5.2µM* | -4% | -9 | 26% | -8
Cc1cc(C)n(-c2ccc(C(=O)Nc3ccc(C)c(S(=O)(=O)N(C)C)c3)cc2)n1 | ? | 1% | -4 | 12µM* | -2
Cn1c2ccccc2c2cc(/C=N/NC(=O)c3cc(O)cc(O)c3)ccc21 | ? | 10% | -7 | ? | -3
O=C1CCC(C(=O)N2CCCC2)CN1CCc1cccc(F)c1 (stereo not given) | 1% | 3% | -8 | -23% | 14
c1ccc(-c2csc(Nc3ncccn3)n2)cc1 | 302% | -14% | 54* | ? | 42
COc1ccccc1C(=O)COC(=O)c1cc(S(=O)(=O)N2CCCCC2)ccc1N1CCOCC1 | 9.3µM* | . | . | ? | .
COc1ccccc1C(=O)NC(C)c1ccc(-n2ccnc2)cc1 (stereo not given) | ? | -1% | -8 | ? | -2
COc1ccc(C2C(C(=O)OC(C)C)=C(C)N=c3s/c(=C\c4cccs4)c(=O)n32)cc1 (stereo not given) | ? | 0% | -1 | ? | -3
Cc1cccc(C(C)C)c1NC(=O)C(C)OC(=O)Cc1n[nH]c(=O)c2ccccc12 (stereo not given) | 2% | . | . | 26% | .
